Screening data deposited in PubChem by National Center for Advancing Translational Sciences (NCATS).
VDR inh – blocks the human vitamin D receptor; P11473; VDR-SRC2-3 peptide fluorescence polarization, 2 h; Potency, µM, for inactives: max response, negative = inhibition, actives largely listed as inhibitors; 0.93% of 400,000 active; AID 504847; note: % is set by controls: 0 for no effect and ±100 for the full control effect
Target sequence (P11473 whole entry, looked up): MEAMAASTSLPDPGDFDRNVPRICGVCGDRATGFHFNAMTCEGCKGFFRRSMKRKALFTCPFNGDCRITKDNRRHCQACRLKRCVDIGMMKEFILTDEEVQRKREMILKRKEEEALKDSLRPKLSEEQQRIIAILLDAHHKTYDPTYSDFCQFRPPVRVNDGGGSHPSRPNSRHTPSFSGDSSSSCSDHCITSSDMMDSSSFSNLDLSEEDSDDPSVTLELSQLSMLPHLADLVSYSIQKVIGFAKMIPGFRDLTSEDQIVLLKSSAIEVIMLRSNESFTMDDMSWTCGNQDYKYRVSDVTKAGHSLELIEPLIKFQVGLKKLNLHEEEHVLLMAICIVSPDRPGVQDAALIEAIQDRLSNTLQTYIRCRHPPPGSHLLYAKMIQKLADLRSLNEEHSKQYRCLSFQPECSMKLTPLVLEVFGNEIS
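Compounds are added to VDR with labelled SRC2-3 coactivator peptide and held 2 h at room temperature. Inhibition of the VDR–peptide interaction is then read as a change in fluorescence polarization.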
Glioma ERSR ind – ER stress response induction in glioma; U87-MG GRP78 promoter luciferase reporter, 16 h; Potency, µM, inactives show at the top dose activation, actives largely listed as activators; 0.02% of 420,000 active; AID 602332; note: series mostly up to about 76 µM; % of control where 0% means no effect; nearly all actives have a fitted effect of over 35% in size
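Stably transfected U87-MG human glioma cells carrying a GRP78-based luminescent sensor were seeded at 1000 cells/well, pin-dosed with compounds and incubated 16 h. Luciferase reagent was then added, and end-point luminescence was read after 10 min at room temperature.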
12-LOX inh – ALOX12 (human) lipoxygenase inhibition; P18054; purified 12hLO, xylenol orange hydroperoxide absorbance; Potency, µM (series often up to 108 µM), for the others: top-dose activity change, negative = inhibition, most hits filed as inhibitors; 1.1% of 580,000 active; AID 1671190; note: % is set by controls: 0 for no effect and ±100 for the full control effect
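Purified human 12hLO (150 nM final) in 25 mM Hepes, 0.01% Triton X-100, pH 7.0 was preincubated 15 min at room temperature with compound. Then 40 uM arachidonic acid was added, 30 min. Hydroperoxide was read by Fe-XO absorbance ratio 573/405 nm.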
G9a block – inhibitors of human histone lysine methyltransferase G9a | Q96KQ7 | G9a H3K9 monomethylation, AlphaScreen, 2 h | Potency, µM (highest dose often 102 µM), without a hit: at the highest dose activity, negative = inhibition, actives largely listed as inhibitors | 8.8% of 350,000 active; note: % is set by controls: 0 for no effect and ±100 for the full control effect; nearly all actives have a fitted effect of over 75% in size
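Compounds were preincubated with 20 nM G9a for 15 min, after which biotinylated H3K9 peptide (500 nM) and SAM (20 uM) started a 2 h room-temperature reaction. Monomethylated product was quantified by antibody-based AlphaScreen chemiluminescence.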
Sfp PPTase inh – inhibitors of Bacillus subtilis Sfp phosphopantetheinyl transferase. Biochemical Sfp PPTase activity, qHTS. Potency, µM, for the others: largest response in the series, negative = inhibition, usual class: inhibitors. Q9F4F7. AID 1490. 3.5% of 310,000 active;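 note: the enzyme is Sfp with the accession as filed and its product quenches rhodamine fluorescence; 0% = enzyme reaction without inhibitor and -100% = no enzyme wells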
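After 15 min at room temperature with compound, 15 nM Sfp received 5 uM rhodamine-CoA plus 12.5 uM BHQ-2-ybbR (50 mM Hepes pH 7.6, 10 mM MgCl2). Rate came from the fluorescence difference over 30 min, ex 525/em 598 nm.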
Starred values were filed as active, the others as inactive; ? = inconclusive; / = no result given; [ ] = remark or other dose. Shown is part of a subset that was picked to be rich in hits. Calls come from the whole dose curve; as a rule, active = well fitted curve in the direction sought with a large enough effect; inconclusive = small, poorly fitted or top-dose-only effect, or another doubt; inactive = no such curve, though single readings can be large; an effect the other way counts as inactive or inconclusive. Potency is the fitted concentration of half-maximal effect.

SMILES	VDR inh	Glioma ERSR ind	12-LOX inh	G9a block	Sfp PPTase inh
COc1ccc2nc(-n3ncc4c3NC(=O)CC4c3cccc(O)c3)sc2c1 (stereo unspecified)	/	/	-5%	/	/
Cc1nn(S(=O)(=O)c2ccc(C(C)C)cc2)c(C)c1S(=O)(=O)N1CCOCC1	1%	-3%	?	35µM*	20%
CCOC(=O)C1=C(C)NC(=O)NC1c1ccc(N(CC)CC)cc1 (stereo unspecified)	-3%	-2%	-4%	45µM*	7%
CSc1ccccc1NC(=O)c1cccc(F)c1	/	/	5%	/	/
Brc1ccc(-c2csc(NC3=NCCCCC3)n2)cc1	8%	8%	12%	16%[59 µM]	1%
Fc1ccc(Nc2nc(-c3cccc(Cl)c3)c3c(n2)-c2ccccc2OC3)c(F)c1	5%	-6%	-22%	3%[59 µM]	/
Cc1ccccc1-n1c(SCc2c(C)noc2C)nnc1-c1cccnc1	4%	-4%	436%	40µM*	?
C=CCNC(=S)NNC(=O)c1cccc(C)c1	/	/	40%	/	/
COc1ccc(N(C(=O)c2ccncc2)S(=O)(=O)c2cccc([N+](=O)[O-])c2)cc1	?	13%	?	79µM*	7%
Nc1nn(-c2ccccc2)c(N)c1N=Nc1ccccc1F	-17%	-5%	9%	?	-8%
CC1CC(C)CN(CCOc2ccccc2-c2ccccc2)C1 (stereo unspecified)	-4%	-5%	?	?	-12%
c1ccc(CCCN2CC[C@H](c3nc4ccccc4s3)C2)cc1	/	/	-19%[176 µM]	/	/
O=c1cc(-c2ccccc2)oc2cc(O[C@@H]3O[C@H](CO)[C@@H](O)[C@H](O)[C@H]3O)c(O)c(O)c12	/	?	/	/	50µM*
CC1CCN(c2cc(N)c(Cl)cc2[N+](=O)[O-])CC1	-8%	5%	?	50µM*	1%
CC(C)C(C)NC(=O)CSc1ncnc2ccccc12 (stereo unspecified)	/	/	-18%	/	/
CCC(=O)OCCC(C)CCC=C(C)C (stereo unspecified)	/	/	-5%[176 µM]	/	/
CCN1CCN(C(c2cc3cc4c(cc3[nH]c2=O)OCO4)c2nnnn2C(C)(C)CC)CC1 (stereo unspecified)	-4%	-2%	?	-37%[59 µM]	-6%
Cc1ccc(S(=O)(=O)NCc2ccncc2)c(C)c1C	-2%	0%	-5%	/	45µM*
CCOc1ccccc1Nc1nc(-c2sc(NC(=O)c3ccc([N+](=O)[O-])cc3)nc2C)cs1	/	/	/	?	-2%
Cc1cn2nnc(C(=O)N3CCC(C(=O)Nc4ccc(C)c(Cl)c4)CC3)c2c(=O)[nH]1	/	/	24%	/	/
O=[N+]([O-])c1cc([N+](=O)[O-])c2oc(-c3ccccc3)c(Br)c2c1O	-28%	-4%	/	50µM*	4%
CN(CC(=O)Nc1ccccc1)C(=O)c1cc2c(s1)CCCCC2	/	/	-15%	/	/
Cc1ccc(CNc2nc3ccc(C)cc3n3cnnc23)cc1	-7%	0%	0%	50µM*	?
COC(=O)c1cccc(-n2c(CCC(=O)O)ccc2-c2ccc(OC)cc2)c1	-26%	-1%	-3%	18µM*	/
COc1ccc(C2=NOC(C(=O)Nc3ccc4c(c3)OCO4)C2)cc1OC (stereo unspecified)	-10%	-1%	3%	50µM*	5%
CC(C)(C)c1ccc(-c2csc(NC(=O)CN3C(=O)NC4(CCCCC4)C3=O)n2)cc1	9%	3%	0%	39%[12.7 µM]	3%
COc1ccc(N2CCN(CCCNC(=O)c3ccc4nc(Cc5ccccc5)oc4c3)CC2)cc1	-2%	-3%	?	14µM*	/
CNC(=O)CCS(=O)(=O)Cc1coc(-c2cccc(F)c2)n1	/	/	16%	/	/
Cc1cc(C)c2nc(-c3cccnc3)cc(C(=O)O)c2c1	/	/	13%	/	/
O=S(=O)(Nc1ccc(N=Nc2ccccc2)cc1)c1ccccc1	-17%	1%	-15%	32µM*	21%
